# Results: PubChem BioAssay (EPA / NIEHS)
# Activity calls are given as the source filed them. Rule for the calls: active = hit-call score of the fitted dose curve at least 0.9, where 1 is the maximum; inactive = score below 0.9.
# Read-out: Interferon-gamma inducible Protein 10 (IP10), CXCL10 (gene 3627)
# Assay: BSK_hDFCGF_IP10: BioMAP Diversity Plus: hDFCGF Assay for Interferon-gamma inducible Protein 10 (IP10) Biomarker Activity (AID 2283053)
# Settings: primary human foreskin fibroblasts; actives raise or lower the signal
# Protocol: BSK_hDFCGF is a cell-based, multiplexed-readout assay that uses foreskin fibroblast, a human skin primary cell, with measurements taken at 24 hours after chemical dosing in a 96-well plate.BSK_hDFCGF_IP10 is an assay component measured in the BSK_hDFCGF assay. It measures IP-10 antibody related to regulation of gene expression using ELISA technology.Data from the assay component BSK_hDFCGF_IP10 was analyzed into 1 assay endpoint. This assay endpoint, BSK_hDFCGF_IP10, was analyzed with bidirectional fitting relative to DMSO as the negative control and baseline of activity. Using a type of binding reporter, gain or loss-of-signal activity can be used to understand changes in the signaling as they relate to the gene CXCL10. Furthermore, this assay endpoint can be referred to as a primary readout, because this assay has produced multiple assay endpoints where this one serves a signaling function. To generalize the intended target to other relatable targets, this assay endpoint is annotated to the cytokine intended target family, where the subfamily is chemotactic factor.
# The levels of cell surface (or secreted, indicated by the prefix "s") biomarker endpoints were measured by ELISA. Overt cytotoxicity to cells in confluent adherent cultures (all systems other than the BT system) was assessed by measuring total protein levels using sulforhodamine B (SRB) staining in parallel cultures at the time of biomarker measurements, indicated as SRB endpoints. For proliferation assays for adherent cell types, individual cell types are cultured at sub-confluence and relative cell numbers quantified by SRB staining at time points optimized for each system (48 h: 3C and CASM3C systems; 72 h: BT and HDF3CGF systems; 96 h: SAg system). SRB was performed by staining cells with 0.1% SRB after fixation with 10% TCA and reading wells at 560 nm.Viability and proliferation of PBMC (T cells) was quantified by Alamar Blue reduction for the SAg and BT systems. For PBMC viability (referred to as PBMC Cytotoxicity within the assay endpoint names), cells were plated (75,000/well in a 96-well plate) and then chemical samples added for 1 h before addition of activators, SEB and TSST-1 (20 ng/mL final concentration each). Cells were incubated for 90 h. Then, Alamar Blue (20 uL/well) (Invitrogen, Cat DAL1100) was added for 6 h, and the plates were read with a fluorescence microplate reader at 546/580 nm (excitation/emission). For PBMC proliferation, cells were plated and activated as above but incubated for only 16 h prior to addition of Alamar Blue. Plates were read after 6 h.
SMILES,outcome,AC50
c1ccc2n[nH]nc2c1,inactive,
Cc1ccc(C(C)C)cc1,inactive,
CCN(CC)C(=O)c1cc(S(=O)(=O)Cc2ccccc2)c(N2CCC(c3ccccc3)CC2)cc1N(CC)CCN(C)C,inactive,
COCC(C)OCC(C)OCC(C)O (stereo not given),inactive,
c1ccc2ccccc2c1,inactive,
Cc1cccc2ccccc12,inactive,
O=C=NCCCCCCN=C=O,inactive,
CCCCOC(=O)CC(CC(=O)OCCCC)(OC(C)=O)C(=O)OCCCC,inactive,
CCO[Si](CCCNC(N)=O)(OCC)OCC,inactive,
CC1(C)NC(=O)N(c2ccc([N+](=O)[O-])c(C(F)(F)F)c2)C1=O,inactive,
O=c1ccc2ccccc2o1,inactive,
CC(C)(c1cc(Br)c(O)c(Br)c1)c1cc(Br)c(O)c(Br)c1,,6.23 µM (active)
CC1=CC(=O)/C(=C(/C)O)C(=O)O1,inactive,
CC[C@H](NC(=O)c1cc(F)ccc1NS(=O)(=O)c1cccc2cccnc12)c1ccccc1,inactive,
c1ccc(C[n+]2cccc3ccccc32)cc1,inactive,
Cc1oc2c(NC(=O)c3c(Cl)cccc3Cl)cccc2c1C(C)(C)O,inactive,
CCCCCCCCCC(=O)O,inactive,
OC12N=C(c3ccccc3)SC1Cc1cc(Cl)ccc12 (stereo not given),inactive,
O=c1c(-c2ccc(O)cc2)coc2cc(O)cc(O)c12,,20 µM (active)
CCCOC(=O)c1cc(O)c(O)c(O)c1,,20 µM (active)

SMILES,outcome,AC50
CC(=O)N1CCN(c2ccc(OC[C@H]3CO[C@](Cn4ccnc4)(c4ccc(Cl)cc4Cl)O3)cc2)CC1,,33.3 µM (active)
CCCC(=O)OCCC(C)C,inactive,
O=CCCCC=O,,34.9 µM (active)
CCCCCCCCCCCO,,36.8 µM (active)
CCCCCCCCOC(=O)c1cc(O)c(O)c(O)c1,,12.7 µM (active)
O=C1CCC(C2CCCCC2)CC1,,33.1 µM (active)
O=c1[nH]sc2ccccc12,,4.08 µM (active)
CC(C)(C)c1cc(/C=C2\SC(N)=NC2=O)cc(C(C)(C)C)c1O,,25.7 µM (active)
CN1C(=O)N(c2ccccc2Br)Cc2cnc(Nc3ccc4c(c3)OCC(CO)O4)nc21 (stereo not given),,21.3 µM (active)
CC(O)CC(C)(C)O (stereo not given),inactive,
CCN(Cc1cccc(S(=O)(=O)O)c1)c1ccc(C(=C2C=CC(=[N+](CC)Cc3cccc(S(=O)(=O)O)c3)C=C2)c2ccccc2S(=O)(=O)[O-])cc1,,18.8 µM (active)
COc1ccc2cc(S(=O)(=O)N[C@H](CC(=O)N[C@H](Cc3ccc(CN4[C@H](C)CCC[C@@H]4C)cc3)C(=O)N(C)C(C)C)c3ccc4c(c3)OCO4)ccc2c1,,30.4 µM (active)
Cc1c2ccccc2c(C)c2c1ccc1ccccc12,,6.29 µM (active)
CN(C[C@@H](CC[N+]12CCC(C3CCCCC3)(CC1)CC2)c1ccc(Cl)c(Cl)c1)C(=O)c1cc(C(F)(F)F)cc(C(F)(F)F)c1,,6.46 µM (active)
O=C(O)Cn1c(=O)n(Cc2ccc(Br)cc2F)c(=O)c2ccc(Cl)cc21,inactive,
O=C(O)c1ccccc1-n1cc(C(=O)O)c(=O)c2cc(Nc3c(F)cc(F)cc3Cl)c(Cl)cc21,inactive,
Oc1ccccc1,inactive,
CN(C)C(=O)C1(N2CCCCC2)CCN(CC[C@@]2(c3ccc(Cl)c(Cl)c3)CN(C(=O)c3ccccc3)CCO2)CC1,,27.2 µM (active)
CC(C)(O)c1ccc(CNC(=O)c2cccnc2Oc2ccc3nonc3c2)cc1,inactive,
Cc1cc2c(cc1C(F)(F)F)N(C(=O)Nc1ccc(Oc3cccnc3C)nc1)CC2,,18.4 µM (active)
